# Hits are enriched below; roughly 7.5% of the tested compounds scored in any of these assays.
# Rab9 promoter act: activates the Rab9 promoter. Huh7 Rab9 promoter-luciferase reporter, luminescence, 24 h. Potency, µM (top dose mostly 9.22 µM), without a hit: at the top dose activation, negative = inhibition, hits mostly activators. 320,000 compounds, 2.8% hits. AID 485297; note: % of control where 0% means no effect; nearly all actives have a fitted effect of over 60% in size
#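 Rab9 promoter-driven luciferase in stably transfected Huh7 cells; 1500 cells/well rested 2 h, exposed to compound in DMSO for 24 h at 37 °C, 5% CO2. Luminescence read 10 min after adding luciferase reagent at ambient temperature.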
# Luc counter: blocks Kinase-Glo luciferase, a counter-screen artifact; AID 1379; 200,000 compounds, 0.28% hits; Potency, µM (series often up to 38.3 µM), for the others: at the highest dose activity change, negative = inhibition, most hits filed as inhibitors; Kinase-Glo luciferase, ATP luminescence, 8 min; Q27757; note: % is set by controls: 0 for no effect and ±100 for the full control effect; nearly all actives have a fitted effect of over 60% in size
#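 Recombinant Kinase-Glo luciferase, 10 uM ATP (linear range), luciferin; imidazole pH 7.2 / KCl / MgCl2 / Tween / BSA buffer; 8 min RT; luminescence.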
# ELG1 genotoxic: inducers of genotoxicity in HEK293T ELG1-luciferase cells | Potency, µM (highest dose often 46 µM), for inactives: at the highest dose activity change, positive = activation, hits mostly activators | HEK293T ELG1-luciferase reporter, luminescence, 16 h | 330,000 compounds, 1.3% hits; note: % of control where 0% means no effect; nearly all actives have a fitted effect of over 60% in size
#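 DMSO vehicle served as control against compound-treated ELG1-luciferase HEK293T cells; exposure lasted 16 hr at 37 °C and 5% CO2, followed by ONE-Glo luminescence detection after 30 min.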
# NPC1 prom act: activates the NPC1 promoter; Huh7 NPC1 promoter luciferase reporter, 24 h; Potency, µM (titrated, usually from 9.22 µM), for the others: at the top dose activation, actives largely listed as activators; 320,000 compounds, 2.4% hits; note: % of control where 0% means no effect; nearly all actives have a fitted effect of over 60% in size
#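 Luminescence read-out of NPC1 promoter-driven luciferase in stably transfected Huh7 cells; compounds delivered in DMSO and left 24 h at 37C, 5% CO2, qHTS titration format.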
# SMN2 splice enh: SMN2 splice variant enhancement | HEK293 SMN2-luciferase splicing reporter, luminescence, 30-36 h | Potency, µM (titrated, usually from 46.1 µM), for inactives: at the top dose activity change, positive = activation, usual class: activators | 210,000 compounds, 2.8% hits | AID 1458; note: % of control where 0% means no effect; nearly all actives have a fitted effect of over 55% in size
#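 HEK293 cells carry an SMN2 minigene-luciferase reporter in which exon 7 inclusion puts luciferase in frame. Cells were seeded at 2000 cells/well, attached for 10-12 hours, then exposed to compounds for 30-36 hours at 37C before ONE-Glo luminescence.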
# FLuc counter: inhibits or activates purified firefly luciferase, miR-21 counter-screen; P08659; purified FLuc, Km substrates, luminescence inhibition; Potency, µM (doses to about 57.5 µM), for the others: at the highest dose activity change, negative = inhibition, actives largely listed as inhibitors; 360,000 compounds, 6.9% hits; AID 588342;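 note: plate controls were vehicle for no effect and reference inhibitor for full effect; nearly all actives have a fitted effect of over 55% in size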
# Target sequence (P08659 whole entry, looked up): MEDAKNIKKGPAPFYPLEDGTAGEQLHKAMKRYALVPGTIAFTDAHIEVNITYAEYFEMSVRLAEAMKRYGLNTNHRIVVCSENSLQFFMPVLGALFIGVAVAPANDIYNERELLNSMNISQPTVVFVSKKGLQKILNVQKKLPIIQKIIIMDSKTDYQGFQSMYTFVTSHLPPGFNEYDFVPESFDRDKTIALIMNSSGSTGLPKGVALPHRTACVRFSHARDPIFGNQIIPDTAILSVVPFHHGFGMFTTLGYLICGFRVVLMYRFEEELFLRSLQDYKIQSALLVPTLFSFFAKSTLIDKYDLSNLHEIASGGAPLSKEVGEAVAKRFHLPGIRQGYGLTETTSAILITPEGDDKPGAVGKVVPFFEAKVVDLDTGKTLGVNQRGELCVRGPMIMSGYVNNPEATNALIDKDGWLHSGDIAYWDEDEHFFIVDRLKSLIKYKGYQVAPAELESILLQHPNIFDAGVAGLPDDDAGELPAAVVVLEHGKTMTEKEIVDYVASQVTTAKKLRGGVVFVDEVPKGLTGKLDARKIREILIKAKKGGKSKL
#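 Purified P. pyralis luciferase (10nM final) with 10uM D-luciferin and 10uM ATP (Km levels) in 50mM Tris acetate pH 7.5, 10mM Mg acetate, 0.01% Tween-20, 0.05% BSA; qHTS 6-point titration, ~60 µM downward; luminescence read.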
# * marks the source's active call; other numbers are inactive results; u = inconclusive; x = not tested or not shown; [ ] = another dose, or the depositor's remark. Calls come from the whole dose curve; as a rule, active = well fitted curve in the direction sought with a large enough effect; inconclusive = small, poorly fitted or top-dose-only effect, or another doubt; inactive = no such curve, though single readings can be large; an effect the other way counts as inactive or inconclusive. Potency is the fitted concentration of half-maximal effect.
SMILES,Rab9 promoter act,Luc counter,ELG1 genotoxic,NPC1 prom act,SMN2 splice enh,FLuc counter
O=C(Nc1ccc(Cl)cn1)c1cccc(S(=O)(=O)N2CCCCC2)c1,0%,x,-7%,-1%,x,0%
Cc1cccc(CCn2c(=O)c3ccccc3n(Cc3ccccc3C)c2=O)c1,x,x,x,x,-12%,-16%
O=C(Nc1ccccc1C(=O)NCc1ccco1)Nc1cccc2ccccc12,-4%,0%,-4%,-5%,3%,-20%
CSc1nc(N)n2nc(-c3ccccc3)cc2n1,2.2µM*,x,10µM*,2µM*,x,3.4µM*
O=c1[nH]c(/C=C/c2ccccc2F)nc2ccccc12,0.25µM*,x,12µM*,u,x,0.76µM*
COc1ccc(Nc2c3c(nc4nncn24)CCC3)cc1Cl,x,x,x,x,-9%,5%
CCCCCC#CC[C@@H](O)/C=C/C=C/C=C\[C@@H](O)CCCC(=O)O,x,-4%,x,x,12%,x
O=C1/C(=C/Nc2ccc3c(c2)OCO3)CCc2ccccc21,0.28µM*,2.8µM*,u,0.89µM*,-76%,0.12µM*
COc1cc(C(=O)NCCOc2ccccc2C)c(Br)c(OC)c1OC,3%,-3%,-1%,1%,-6%,4%
COCCCNC(=O)/C(C#N)=C/c1ccc(F)cc1,1%,-1%,0%,-4%,13%,-14%
CN(c1ccccc1)S(=O)(=O)c1ccc(NC(=O)c2ccc(-c3ccccc3)cc2)cc1,-8%,-4%,-4%,-6%,x,-5%
CN1C(=O)c2ccc(C(=O)Nc3ccc4c(c3)OCO4)cc2C1=O,12%,x,u,15%,x,2.4µM*
COc1ccc(C2Nc3ccccc3C(=O)N2c2ccc(C)cc2)cc1Cn1cc([N+](=O)[O-])cn1 (stereo not drawn),4µM*,-8%,12%,4µM*,20µM*,u
Cc1ccc(C)c(NC(=O)C(C)N2C(=O)c3ccccc3C2=O)c1 (stereo not drawn),0%,x,0%,0%,x,2%
O=C(NCCc1csc(-c2cccnc2)n1)c1ccc(Cl)cc1,-1%,x,-3%,-2%,x,9.5µM*
CCC1CCCCN1CCCNC(=O)c1cc2c(=O)oc3ccc(C)cc3c2s1 (stereo not drawn),0%,x,3%,0%,x,0%
COc1ccccc1CCNC(=O)c1cccn1-c1nnc(N2CCCC2)s1,x,x,x,x,x,3%
C=CC[C@](C)(Nc1ccc(OC)cc1)C(=O)OCC,x,-1%,x,x,18%,x
CC(=O)c1c(C)nn(C(=O)c2cccs2)c1C,4%,0%,5%,-5%,-5%,3%
Cc1cc(C(=O)CN2C(=O)NC3(CCCCC3)C2=O)c(C)n1Cc1ccco1,1.4µM*,1%,6.5µM*,2.2µM*,11µM*,7.6µM*
COC(=O)c1cc(S(=O)(=O)Nc2ccc(C)cn2)c[nH]1,0%,x,0%,2%,x,0%
COc1cc(/C=N/Nc2nc(=O)[nH]nc2C)ccc1O,-1%,x,4%,-5%,x,u
COc1cccc(C(=O)/C=C/c2ccc(SC)cc2)c1,-5%,-25%,2%,0%,-22%,3.4µM*
CCc1ccccc1NC(=O)COc1ccc2c(c1)OCO2,21%,0%,6%,0%,1%,-19%
Cc1cc2c(cc1S(=O)(=O)N(CCN(C)C)Cc1ccco1)OCC(=O)N2,x,x,x,x,x,-2%
SMILES,Rab9 promoter act,Luc counter,ELG1 genotoxic,NPC1 prom act,SMN2 splice enh,FLuc counter
N/C(=N\OC(=O)c1ccc(Cl)cc1Cl)c1ccc(Cl)cc1,1.6µM*,-7%,u,1.4µM*,22%,0.54µM*
C#CCOc1ccc(/C=C2/C(=O)NN(c3ccc(F)cc3)C2=O)cc1OC,-4%,x,4%,-4%,x,1.9µM*
CCCCC/C=C\C/C=C\C/C=C\CCCCCCC(=O)O[C@H](COCCCCCCCCCCCCCCCC)COP(=O)([O-])OCC[N+](C)(C)C,x,-2%,x,x,1%,x
CC(S)C(=O)NCC(=O)O (stereo not drawn),x,3%[39.9 µM],x,x,x,x
c1ccc(OCc2nnc(-c3ccccc3)o2)cc1,4µM*,0%,u,u,13µM*,17µM*
C/C(=N\Nc1nc2ccccc2[nH]1)c1ccc2c(c1)OCO2,15%,-4%,-5%,14%,0%,27µM*
CCC(CC)C(=O)Nc1cc(-c2nc3cccnc3s2)ccc1C,x,x,x,x,x,12µM*
COc1cc(CO)ccc1OCC(=O)N1CCc2ccccc21,26%,x,15%,16%,x,-6%
O=[N+]([O-])c1ccccc1NCCOc1ccccc1,u,-5%,u,u,u,9.5µM*
CCOC(=O)COc1ncn(-c2ccccc2)n1,1%,-2%,-1%,0%,-9%,-15%
COc1ccc(/C=N/n2c(C)nc3ccccc3c2=O)cc1OC,-3%,x,1%,10%,x,-5%
O=C(NC(=S)Nc1ccc2c(c1)OCO2)c1ccccc1,1.6µM*,-7%,u,1.4µM*,20µM*,3.8µM*
CC1CCCN(S(=O)(=O)c2cccc(C(=O)NCC3CCCO3)c2)C1 (stereo not drawn),x,x,3%,x,x,x
CCCc1ccc(-c2cc(C(=O)NCCc3ccc(S(N)(=O)=O)cc3)c3ccccc3n2)cc1,2.8µM*,-12%,1%,u,u,0.67µM*
Cc1nn2c(-c3ccc(F)cc3)ccnc2c1Br,-5%,x,1%,-7%,x,0%
O=C(COC(=O)c1n[nH]c(=O)c2ccccc12)NC1CCCCC1,3%,x,2%,-5%,x,1%
Cc1ccc(-c2csc(NC(=O)c3cccc(N4C(=O)CCC4=O)c3)n2)o1,-4%,-2%,-1%,0%,-29%,9.5µM*
CCC(C(=O)N1CCN(c2ccccc2F)CC1)n1nc(C)c2sc3ccccc3c2c1=O (stereo not drawn),x,x,x,x,x,15µM*
Cc1cccc(N2CC(C(=O)Nc3nccs3)CC2=O)c1C (stereo not drawn),1%,x,-6%,-3%,x,-1%
O=c1c(N2CCc3ccccc3C2)csc2ccccc12,x,x,x,x,x,9.5µM*
Cc1cccc2c1cnn2C(=O)Nc1ccc(Br)cc1F,u,x,5%,0.28µM*,x,u
CN(C(=O)c1cc(-c2ccc3c(c2)OCO3)on1)c1ccccc1,2.5µM*,x,18µM*,2.5µM*,x,15µM*
O=C(N/N=C/c1cc2c(cc1[N+](=O)[O-])OCO2)c1ccc2c(c1)OCO2,5%,x,0%,3%,x,u
Cc1ccc(-c2cc(C(=O)N3CCCCCC3)no2)cc1,0.56µM*,x,u,0.5µM*,x,1.5µM*
Oc1c(Br)cc(Br)cc1C=Nc1ccc2c(c1)OCCO2,4%,-10%,u,1%,0%,24µM*
